Test results from PubChem BioAssay AID463173 (ICCB-Longwood Screening Facility, Harvard Medical School, 2010).
Hit rate of the full screen: of about 52,000 compounds, about 4,300 (8.3%) were called active. No stated cut-off is given here; in the data, active means survival mostly below about 52% (no sharp cut-off); inactive means mostly above about 56%. The list comes from a sample in which actives are over-represented; it also holds similar structures and randomly drawn compounds.

system: DeltatarO mutant; assay: S. aureus survival, RN4220 and DeltatarO strains – OD600, teichoic acid synthesis inhibitors, primary screen (AID 463173); conditions: S. aureus RN4220 wild type/DeltatarO growth, OD600, 18 h, stronger effect = lower value, screened at 18.75 µg/mL (by protocol)

Q: For COc1cc(Nc2ncnc3onc(-c4ccc(Cl)cc4)c23)cc(OC)c1, which survival is on record?
A: 94% (inactive)

Q: For Cc1cc(C(=O)NCc2ccc(C(=O)O)o2)c(C)o1, which survival is on record?
A: 58% (active)

Q: With Cc1nc2nc(CNC(=O)c3cccc(F)c3)nn2c(C)c1CCC(=O)Nc1cccc(Cl)c1 as the compound, how does the survival read?
A: 110% (inactive)

Q: How did the survival turn out when Cc1ccc(NC(=O)CCn2c(=O)c3cccn3c3ccccc32)c(Cl)c1 was run?
A: 57% (inactive)

Q: For Cc1ccc2c(c1)N(CCC(=O)NCc1ccccc1Cl)C(=O)CO2, which survival is on record?
A: 40% (active)

Q: How did the survival turn out when CCc1ccc(CNC(=O)CN2C(=O)c3cccnc3Oc3ccc(C)cc32)cc1 was run?
A: 72% (inactive)

Q: With CC[N+](C)(C)Cc1ccco1 as the compound, how does the survival read?
A: 80% (inactive)

Q: For Clc1ccccc1Cc1cn2cc(-c3ccccc3)nc2s1, which survival is on record?
A: 63% (inactive)

Q: C=CCc1c(C)[nH]c2ccccc2c1=O was tested. Which survival did it give?
A: 98% (inactive)

Q: For Cc1ccccc1NS(=O)(=O)c1nnc(NC(=O)c2ccco2)s1, which survival is on record?
A: 88% (inactive)

Q: Which survival does the source give for CCCCNc1ccc(-c2nc(-c3ccco3)no2)cc1[N+](=O)[O-] here?
A: 57% (inactive)

Q: For Cc1ccc(N2CCN(C(=O)c3nn(C)c4c3CS(=O)(=O)c3ccccc3-4)CC2C)cc1 (stereo not given), which survival is on record?
A: 56% (inactive)

Q: Which survival does the source give for CC(C)c1ccc(NC(=O)c2ccc3c(c2)CCN3S(=O)(=O)c2ccccc2)cc1 here?
A: 44% (active)

Q: With Cc1cc(Cl)nc(-c2ccccc2)n1 as the compound, how does the survival read?
A: 91% (inactive)

Q: With CN1CCc2nc3sc(C(=O)Nc4c(F)cccc4F)c(N)c3cc2C1 as the compound, how does the survival read?
A: 153% (inactive)

Q: With Cc1ccc(C)c(NC(=O)CSc2ncc3c(n2)-c2ccc(Cl)cc2N(C)S3(=O)=O)c1 as the compound, how does the survival read?
A: 74% (inactive)

Q: With CCCCN(C)c1ncnc2c1cnn2-c1cccc(Cl)c1 as the compound, how does the survival read?
A: 101% (inactive)

Q: Which survival does the source give for CCn1cnc2c(=O)oc3ccc(S(=O)(=O)Nc4ccc(OC)cc4)cc3c21 here?
A: 75% (inactive)

Q: COc1cccc(Cn2nnc3c(=O)[nH]c(C4CCN(C(=O)c5ccccc5Cl)CC4)nc32)c1 was tested. Which survival did it give?
A: 14% (active)

Q: For COc1ccc(C)cc1NC(=O)C(Cc1ccccc1)NS(=O)(=O)c1ccc(Br)s1 (stereo not given), which survival is on record?
A: 131% (inactive)

Q: With CC(C)=NNC(=O)CNc1ccccc1Cl as the compound, how does the survival read?
A: 79% (inactive)

Q: With Cc1ccc(-c2noc(-c3ccc(NCc4ccco4)c([N+](=O)[O-])c3)n2)cc1 as the compound, how does the survival read?
A: 98% (inactive)

Q: COc1ccc(Cn2c(=O)c3oc4ccccc4c3n(Cc3cccc(C)c3)c2=O)cc1 was tested. Which survival did it give?
A: 64% (inactive)

Q: Which survival does the source give for CCCS(=O)(=O)N1CC(=O)N(c2ccccc2C)C(C)(C(=O)NC2CCCCC2)C1 (stereo not given) here?
A: 75% (inactive)

Q: Which survival does the source give for Cc1ccc(Cl)cc1NC(=O)CCC(=O)N1CC(C)Sc2ccccc21 (stereo not given) here?
A: 44% (active)

Q: With COc1ccc(CCNc2nc(-c3ccc(OC)c(OC)c3)cc(C(F)(F)F)n2)cc1OC as the compound, how does the survival read?
A: 4% (active)

Q: For Cc1n[nH]c(C)c1S(=O)(=O)N(CC(=O)NCc1ccccc1Cl)c1ccc(C(C)C)cc1, which survival is on record?
A: 52% (inactive)

Q: Which survival does the source give for CCc1ccc(OCC(=O)N(Cc2ccc(C(C)C)cc2)C2CCS(=O)(=O)C2)cc1 (stereo not given) here?
A: 23% (active)

Q: With Cc1ccc(C(C)C)c(OCCSc2nc3ccccc3n2CC(O)CO)c1 (stereo not given) as the compound, how does the survival read?
A: 48% (inactive)

Q: With CC(C)Cn1c(=O)c2ccccc2n2c(CCC(=O)Nc3cccc(Cl)c3)nnc12 as the compound, how does the survival read?
A: 88% (inactive)

Q: Which survival does the source give for CCOc1ccc(NC(=O)NCCN2CCN(c3ccccc3F)CC2)cc1 here?
A: 87% (inactive)

Q: Which survival does the source give for O=C(Nc1ccc(F)cc1)C1CCN(c2nc3ccccc3n3cccc23)CC1 here?
A: 75% (inactive)

Q: Cc1ccc(N2CC(NC(=O)CCCc3ccccc3)CC2=O)cc1 (stereo not given) was tested. Which survival did it give?
A: 66% (inactive)

Q: How did the survival turn out when CCCCN1CC(c2nc3ccccc3n2CCCCOc2cccc(C)c2C)CC1=O (stereo not given) was run?
A: 2% (active)

Q: For CCOc1ccccc1CNC(=O)CSc1nnc(C)c2c(C)n(-c3ccccc3)nc12, which survival is on record?
A: 83% (inactive)

Q: Which survival does the source give for COc1cccc(NC(=O)CSc2c3c(nc4ccccc24)CCCC3)c1 here?
A: 43% (active)

Q: Which survival does the source give for Cc1cc(S(=O)(=O)NCC(c2ccco2)S(=O)(=O)c2cccs2)ccc1F (stereo not given) here?
A: 101% (inactive)

Q: Which survival does the source give for CCCOc1ccc(CC2C(=O)Nc3ccc(Br)cc32)cc1 (stereo not given) here?
A: 0% (active)

Q: Which survival does the source give for COc1ccc(/C=C/C(=O)N2CCC(c3nc4ccccc4o3)CC2)cc1OC here?
A: 86% (inactive)

Q: CCOC(=O)c1ccc(NC(=O)CCC(=O)N2Cc3ccccc3Oc3ncccc32)cc1 was tested. Which survival did it give?
A: 92% (inactive)

Q: Which survival does the source give for CCCN(C(=O)C1CC1)c1nnc(-c2ccc(Cl)cc2)s1 here?
A: 79% (inactive)

Q: For COCCCN1C(=O)c2oc3ccccc3c(=O)c2C12C(=O)N(C)c1ccccc12 (stereo not given), which survival is on record?
A: 64% (inactive)

Q: For Cc1cccc(C(=O)Nc2ccc(-c3nc4cc(C(C)C)ccc4o3)cc2)c1, which survival is on record?
A: 34% (active)

Q: With CCc1ccc(OCC(=O)N(Cc2ccc(C)cc2)Cc2ccco2)cc1 as the compound, how does the survival read?
A: 91% (inactive)

Q: How did the survival turn out when CCOc1ccccc1N1CC(c2nc3ccccc3n2CCCOc2ccc(OC)cc2)CC1=O (stereo not given) was run?
A: 78% (inactive)

Q: How did the survival turn out when CC(=O)Nc1cc(-c2ccc(Cl)cc2)[nH]n1 was run?
A: 106% (inactive)

Q: How did the survival turn out when CCOC(=O)c1c(Oc2ccc(C(=O)OC)cc2)nnc(-c2ccccc2)c1-c1ccccc1 was run?
A: 74% (inactive)

Q: How did the survival turn out when CC(=O)N1c2ccccc2C(=O)C1N1CCN(c2cccc(C(F)(F)F)c2)CC1 (stereo not given) was run?
A: 91% (inactive)

Q: With COc1ccc(OC)c(-c2cc(C(=O)Nc3ccc(C)c(C)c3)no2)c1 as the compound, how does the survival read?
A: -1% (active)

Q: With Cc1c(C(=O)OC2CCCC2)[nH]c2c1C(=O)CC(c1ccc(C(C)(C)C)cc1)C2 (stereo not given) as the compound, how does the survival read?
A: 89% (inactive)
